Screens as filed in PubChem.
HIF-2a block – HIF-2a reporter inhibitors, primary screen, luminescence, 786-0 RCC cells | inhibition, % at 18.8 µM | 0.72% of 360,000 active | AID 624352, 2012 | 786-0 RCC cells HIF-2a reporter, luciferase luminescence, overnight;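 active = inhibition of the luminescence signal of 40% or more relative to plate controls, in a single-dose primary screen at 18.75 µM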
hiPSC survival – enhancers of single-cell hiPSC survival, primary screen, ATPlite luminescence | 100% = ROCK inhibitor wells, 0% = DMSO | survival enhancement, % at 20 µM | 0.044% of 360,000 active | AID 602274, 2012; in the data active = survival enhancement above about 18%;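 note: cells exposed to compounds for 16 hours before the ATP read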
KKLEB tox – cytotoxicity in KKLEB CF airway cells, primary screen, cytotoxicity control for CF NF-kB inhibitor project, cell-based, uHTS, fluorescence assay plates | activity change (cytotoxicity), % at 5 µM | KKLEB CF airway cells viability, ATPlite luminescence, overnight; stronger effect = lower value; cells stimulated with P. aeruginosa culture filtrate | 0.36% of 360,000 active;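 active = corrected activity change at or below -50% at 5 µM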
LGR2 antag – inhibitors of bursicon-induced LGR2 CRE-luciferase signal, primary screen, cell-based, HEK293, CRE-luciferase reporter, bursicon stimulation. AID 720647, 2013. Drosophila bursicon receptor LGR2 (rickets). inhibition, % at 9.99 µM. bursicon-stimulated, 4 h. 0.35% of 380,000 active;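 active = drop in luminescence signal, shown as inhibition above about 50% in the replicate tests, limit read from the data, passing the limit was not always enough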;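 note: agonist challenge used bursicon conditioned medium at about half maximal strength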
TWEAK-Fn14 inh – inhibitors of TWEAK-Fn14 signaling, primary screen, luciferase reporter cells, uHTS. AID 1159606, 2016. TWEAK-stimulated Fn14 reporter cells, luciferase luminescence, 8 h. 2% of 360,000 active. inhibition, % at 10 µM; in the data active = inhibition above about 50%
CF NFkB inh – inhibitors of PAF-induced NF-kB signaling, primary screen, cell-based, GFP fluorescence, uHTS | inhibition, % at 5 µM | AID 588850, 2011 | 0.86% of 360,000 active | KKLEB NF-kB-GFP reporter, GFP fluorescence overnight;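 active = at least 50% inhibition at 5 µM, scaled per plate between neutral and stimulator controls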;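 note: PAF is a Pseudomonas aeruginosa culture filtrate used as stimulus; plate controls were PAF-stimulated DMSO wells for no effect and unstimulated DMSO wells for full effect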
CF NFkB inh conf – inhibitors of PAF-induced NF-kB signaling, retest, confirmation, cell-based, GFP fluorescence, single concentration. shares compounds with CF NFkB inh. KKLEB CF airway cells, overnight. inhibition, % at 5 µM. 64% of 1,300 active. AID 602472, 2012; in the data active = inhibition above about 40%;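 note: stimulus PAF is a Pseudomonas aeruginosa filtrate and not platelet activating factor; plate controls were DMSO wells with stimulus for no effect and unstimulated DMSO wells for full effect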
Numbers without * were called inactive; . = no result shown. Only some compounds are listed: those with a hit (about 2.3% of all), similar ones and a draw of the others.

SMILES	HIF-2a block	hiPSC survival	KKLEB tox	LGR2 antag	TWEAK-Fn14 inh	CF NFkB inh	CF NFkB inh conf
COC1=C(Br)C(=O)c2nc(C)ccc2C1=O	32.5	-2.0	10.7	-19.5	18.2	3.1	.
CCN1CCN(Cc2ccc(NC(=O)c3ccc(C)c(NC(=O)C(=O)c4c[nH]c5ccccc45)c3)cc2C(F)(F)F)CC1	11.3	-5.3	-9.6	18.8	-92.9	70.4*	70.8*
O=C(C[C@H]1C[C@H]2c3cc(NS(=O)(=O)c4ccc(F)cc4)ccc3O[C@H]2[C@@H](CO)O1)NCc1ccncc1	.	.	.	-14.3	.	.	.
O=C(Nc1ccccc1Cl)c1ccc2c(=O)n3c(nc2c1)CCC3	-224.1	-0.5	-4.7	-28.4	24.1	-12.8	.
COc1ccc(Nc2cccc3ccccc23)cc1	-115.4	-2.7	-22.3	-30.0	104.5*	75.9*	-3.9
O=C1C=C(NC2=CC3OC(c4ccccc4)OCC3OC2=O)CCC1 (stereo not drawn)	24.7	0.5	-10.9	59.2*	70.6*	71.4*	47.0*
OCCCNc1ncnc2scc(-c3ccc(Cl)cc3)c12	24.4	0.7	-11.0	19.3	73.2*	62.8*	80.8*
CCOC(=O)Nc1nc(-c2ccccc2)c(C(=O)c2ccccc2)s1	23.5	-3.7	-37.6	.	14.8	53.1*	77.2*
Cc1c(C(=O)OCC(C)C)[nH]c2c1C(=O)CC(c1ccco1)C2 (stereo not drawn)	-60.9	-0.1	-24.0	-26.2	19.1	50.8*	52.6*
N#C/C(=C\c1ccc(F)c(F)c1)C(=O)NC1CCCCC1	27.6	5.7	-18.2	22.8	36.3	51.5*	15.7
Fc1cccc(Cc2c(-c3ccco3)nc3ccc(Br)cn23)c1	14.3	-1.1	-11.2	-3.1	45.3	52.0*	11.2
CCN(CC)S(=O)(=O)c1ccc(NC(=O)Nc2cccc(C(F)(F)F)c2)cc1	29.1	-0.9	-48.7	.	76.4*	61.1*	81.4*
COCCNC(=O)c1cc2c(c(-c3cccc(-c4cccc(F)c4)c3)n1)[C@H](CCO)N([S@@](=O)C(C)(C)C)C2	.	.	.	13.0	.	.	.
O=C(Oc1ccccc1C(=O)Nc1ccccc1)c1ccccc1Br	-115.6	0.4	-46.5	.	38.8	61.6*	-12.2
O=C(C[C@H]1CC[C@H](NC(=O)c2ccncc2)[C@H](CO)O1)Nc1ccc(-c2ccccc2)cc1	.	.	.	22.3	.	.	.
CCN1[C@@H]2Cn3c(ccc(/C=C/c4ccccc4)c3=O)[C@H]1[C@@H](C(=O)NC1Cc3ccccc3C1)[C@@H]2CO	.	.	.	7.9	.	.	.
Cn1cnc(S(=O)(=O)N2CCCCN3[C@@H](CO)[C@@H](c4ccc(-c5ccccc5F)cc4)[C@@H]3C2)c1	.	.	.	0.7	.	.	.
Nc1nc(N)nc(-c2ccc(Cl)c(Cl)c2)n1	-232.9	-2.1	-12.5	27.3	60.1*	79.4*	91.3*
FC(F)(F)c1nnc2c(Sc3ccccc3)nc3ccccc3n12	-60.5	-4.3	11.0	.	11.6	78.6*	84.2*
O=[N+]([O-])c1ccc(-c2nn(-c3ccccc3)cc2/C=N/n2c(-c3cccs3)n[nH]c2=S)cc1	5.0	-0.3	-34.4	-12.0	-38.8	55.6*	-7.2
Cc1nn(Cc2c(Cl)cccc2Cl)c(C)c1NC(=O)c1sc2ccccc2c1Cl	6.4	-1.9	-24.7	.	-8.4	39.9	.
Cc1noc(C)c1S(=O)(=O)N(C)C[C@H]1Oc2ccc(NC(=O)Nc3cccc4ccccc34)cc2CC(=O)N([C@@H](C)CO)C[C@@H]1C	.	.	.	-34.6	.	.	.
COc1ccc(NC(=O)N2[C@@H]3CNC[C@H]2C3c2ccc(-c3ccc(F)cc3)cc2)cc1 (stereo partly drawn)	.	.	.	-9.9	.	.	.
C[C@H](CO)N1C[C@H](C)[C@@H](CN(C)Cc2ccncc2)Oc2ccc(NC(=O)Nc3ccc(F)cc3)cc2CC1=O	.	.	.	-14.8	.	.	.
